Measurements reported in PubChem BioAssay (NCI).
This is part of a sample that, as a whole, favours compounds with a hit. Of some 83,000 tested, about 20% had one in any assay.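 Assay: single dose, 48 h. Readout: percent growth (0 = no net growth; negative = cell death). Active: <10.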 Unmarked numbers belong to inactive results. The source made the active and inactive calls.

Experiments:
Test in all cases: NCI-60 one-dose screen, 48 h (100 = growth as untreated, 0 = no growth, -100 = all killed)
Details in all cases: 10 µM unless noted
NCI-H226 lung = tested on: NCI-H226 lung
NCI-H322M lung = tested on: NCI-H322M lung
HOP-62 NSCLC = tested on: HOP-62 NSCLC
NCI-H460 lung = tested on: NCI-H460 lung
HOP-92 NSCLC = tested on: HOP-92 NSCLC
NCI-H522 lung = tested on: NCI-H522 lung
A549/ATCC NSCLC = tested on: A549/ATCC NSCLC
786-0 renal = tested on: 786-0 renal
COLO 205 colon = tested on: COLO 205 colon
DU-145 prostate = tested on: DU-145 prostate
K-562 leukemia = tested on: K-562 leukemia
MALME-3M melanoma = tested on: MALME-3M melanoma
MDA-MB-231 breast = tested on: MDA-MB-231 breast
RXF 393 renal = tested on: RXF 393 renal
SF-268 CNS = tested on: SF-268 CNS
SF-295 CNS = tested on: SF-295 CNS
SF-539 CNS = tested on: SF-539 CNS
UACC-257 melanoma = tested on: UACC-257 melanoma
M14 melanoma = tested on: M14 melanoma

SMILES	growth (NCI-H226 lung)	growth (NCI-H322M lung)	growth (HOP-62 NSCLC)	growth (NCI-H460 lung)	growth (HOP-92 NSCLC)	growth (NCI-H522 lung)	growth (A549/ATCC NSCLC)	growth (786-0 renal)	growth (COLO 205 colon)	growth (DU-145 prostate)	growth (K-562 leukemia)	growth (MALME-3M melanoma)	growth (MDA-MB-231 breast)	growth (RXF 393 renal)	growth (SF-268 CNS)	growth (SF-295 CNS)	growth (SF-539 CNS)	growth (UACC-257 melanoma)	growth (M14 melanoma)
CN1CCN(Cc2ccc(NC(=O)c3cncc(C#Cc4cnc(N)c5ccccc45)c3)cc2C(F)(F)F)CC1	-91% (active)	-87.1% (active)	-74.7% (active)	-77.3% (active)	-74.4% (active)	-73.2% (active)	-89.1% (active)	-79.6% (active)	-78.1% (active)	-97.6% (active)	-13.3% (active)	-88.6% (active)	-86.2% (active)	-96.2% (active)	-61.1% (active)	-87.4% (active)	-97.8% (active)	-90.1% (active)	-79.3% (active)
Cc1ccc(Cc2cnc(NC(=O)c3cc(Br)cs3)s2)cc1	73.1%	79.7%	50.8%	46.7%	59.1%	34.3%	51%	67.8%	80%	84.9%	15%	56.5%	70.9%	71.4%	71.7%	43.8%	66.4%	79.5%	30.4%
N#CCSc1nnc2n(Cc3ccccc3)c(=O)c3c4c(sc3n12)CCCC4	102%	102%	91.9%	108%	71.3%	104%	80.4%	76.3%	106%	107%	70.5%	99.5%	98.8%	83%	98%	102%	104%	98.9%	109%
O=C1c2c(c3c4ccccc4[nH]c3c3ccc4ccccc4c23)C(=O)N1CCN1CCCCC1	67.5%	61.1%	-11.9% (active)	4.88% (active)	53%	38%	32.3%	26%	47%	26.2%	-7.75% (active)	73.9%	75.7%	65.7%	39.6%	30.4%	46.3%	85.4%	30.2%
Cc1cc(Cl)ccc1NC(=O)c1cc2ccccc2cc1O	33.5%	-1.74% (active)	33.9%	2.76% (active)	-12.1% (active)	-8.43% (active)	20.8%	28.4%	99.8%	31.1%	9.93% (active)	7.3% (active)	23.7%	28%	30.8%	8.91% (active)	22.6%	-5.38% (active)	30.4%
CCCC(O)Cn1ncc(C(=O)OCC)c1NC(=O)NCc1ccccc1F (stereo unspecified)	96.8%	95.6%	105%	97.8%	92.1%	57%	82.4%	95.6%	116%	99.7%	66.7%	98.9%	91.3%	101%	96.3%	89.9%	107%	72.4%	93.1%
CC(C)CCNC(=O)Cn1cccc(NC(=O)OCc2ccccc2)c1=O	87.4%	112%	93.8%	102%	91.5%	88.2%	95.6%	111%	108%	109%	114%	104%	107%	106%	102%	107%	115%	104%	116%
CC(C)c1ccc(COCc2cc(CN3CCCC3)c(O)c3ncccc23)cc1	-6.04% (active)	12.2%		-40.8% (active)	-5.15% (active)	-40.1% (active)	7.74% (active)	-15.4% (active)	18.9%	18.6%	3.96% (active)	8.44% (active)	8.36% (active)	3.03% (active)	8.66% (active)	4.84% (active)	-22.1% (active)	-12.8% (active)	-6.21% (active)
